These results are taken from PMC11062922 (Nature Chemical Biology, 2023).

Holding throughout (parameters): species or system human, MV4-11 + K-562 + COLO205 + SK-N-BE2 + OVCAR-8
In one test the test system is PIK3CD. As to conditions: read-out: apparent Kd, n = 1.
The test system of the next test is ROCK2. As to conditions: read-out: apparent Kd, n = 1.
A further test deals with PIK3CA. As to conditions: read-out: apparent Kd, n = 1.
In a further test the test system is PIK3CB. As to conditions: read-out: apparent Kd, n = 1.
For the next test, the system named is PLK1. As to conditions: read-out: apparent Kd; compound concentrations: 100 nM and 1000 nM (sheet 'Samples'), CATDS: 1; n = 1.
The test system of a further test is TESK1. As to conditions: read-out: apparent Kd, n = 1.
A further test concerns ROCK1. As to conditions: read-out: apparent Kd, n = 1.
[1] abbreviates: compound concentrations: 100 nM and 1000 nM (sheet 'Samples'), CATDS: 1.
Setting [2] is: compound concentrations:100 nM and 1000 nM (sheet 'Samples').

Read-outs that look alike come from different tables or passages of the source.

For `COc1ccc(Nc2nccc(N3CCC(NC(=O)c4cccc(NC(C)=O)c4)C3)n2)cc1` (stereo not drawn) [GSK1379732A], the potency estimated from few doses with PIK3CD (setting [1]) was 141 nM.

Regarding `O=C(NCCNc1ccnc(NCc2ccc(F)cc2)n1)c1cc2ccccc2s1` [GSK1379944A], in the test on PIK3CD (setting [2]), the potency estimated from few doses was 200 nM.

With `CCn1c(-c2nonc2N)nc2ccccc21` [SB-693162], the potency estimated from few doses in the test on ROCK2 (setting [2]) was 1820 nM.

`CN(C)S(=O)(=O)c1cc(-c2ccc3nccc(-c4cccc(S(N)(=O)=O)c4)c3c2)cnc1N` [GSK1669921A]: the potency estimated from few doses is 23 nM with PIK3CA (compound concentrations: 100 nM and 1000 nM (sheet 'Samples'), CATDS: 0.37789009746554098); 777 nM in the test on PIK3CB (compound concentrations: 100 nM and 1000 nM (sheet 'Samples'), CATDS: 0.12770502550951299); 9.62 nM in the test with PIK3CD (compound concentrations: 100 nM and 1000 nM (sheet 'Samples'), CATDS: 0.59190161407117303).

`Cc1nn2c(=O)cc(N3CCO[C@H](C)C3)nc2n1Cc1cccc(Cl)c1Cl` [GSK2373693A]: in the test with PIK3CB (setting [1]), the potency estimated from few doses is 11.8 nM.

Consider `Cl.NC(=O)c1cccc(Nc2nccc(Nc3ccc(Oc4c(Cl)cccc4Cl)c(Cl)c3)n2)c1` [GW659009A], for which the potency estimated from few doses in the test with PIK3CA (compound concentrations: 100 nM and 1000 nM (sheet 'Samples'), CATDS: 0.34504160600825701) was 183 nM; in the test on PIK3CD (compound concentrations: 100 nM and 1000 nM (sheet 'Samples'), CATDS: 0.90760673272471903) it was 9.83 nM.

Turning to `Cc1c(Cn2c(C)c(C)n3c(=O)cc(N4CCOCC4)nc23)cccc1C(F)(F)F` [GSK2328680_KCGS], in the test with PIK3CB (setting [1]), the potency estimated from few doses is 45.8 nM.

With `O=C(NCCNc1ccnc(Nc2ccc(F)cc2)n1)Nc1ccccc1F` [GSK1379880A], the potency estimated from few doses in the test with PIK3CA (compound concentrations: 100 nM and 1000 nM (sheet 'Samples'), CATDS: 0.78372192939813501) is 233 nM.

As for `O=C(O)C(F)(F)F.[2H]C([2H])(c1cccc(C(F)(F)F)c1C)n1c(SC)nn2c(=O)cc(N3CCOCC3)nc12` [GSK2363608B], the potency estimated from few doses is 8.69 nM in the test on PIK3CB (setting [2]) and 146 nM with PIK3CD (setting [2]).

As for `Cc1nn2c(=O)cc(N3CCOCC3)nc2n1Cc1cccc(Cl)c1Cl` [GSK2342769A], the potency estimated from few doses with PIK3CB (compound concentrations: 100 nM and 1000 nM (sheet 'Samples'), CATDS: 0.39167168284884402) was 14.2 nM; in the test on PIK3CD (setting [2]), 87.6 nM.

Regarding `CCCCCc1nc2c(N)ncnc2n1CCCCC` [SKF-97255], the potency estimated from few doses in the test with PIK3CD (setting [1]) was 152 nM.

As to `Cl.O=S1CCN(Cc2ccc(-c3ccc4ncnc(Nc5ccc(OCc6ccccc6)c(Cl)c5)c4c3)o2)CC1` [GW583373A], in the test on PIK3CA (setting [2]), the potency estimated from few doses was 213 nM.

For `Cc1ccccc1Cn1ccn2c(=O)cc(N3CCOCC3)nc12` [GSK2269905A], in the test on PIK3CB (compound concentrations: 100 nM and 1000 nM (sheet 'Samples'), CATDS: 0.94535386241692498), the potency estimated from few doses was 41.9 nM.

On to `Nc1ncnc2c1nc(-c1ccccc1)n2-c1ccccc1` [SKF-97293], for which the potency estimated from few doses with PIK3CA (setting [1]) was 284 nM.

On to `O=c1cc(N2CCOCC2)nc2n(Cc3ccc(F)c(Cl)c3)ccn12` [GSK2297099A], for which the potency estimated from few doses was 186 nM in the test on PIK3CA (setting [2]); 32.5 nM with PIK3CB (compound concentrations: 100 nM and 1000 nM (sheet 'Samples'), CATDS: 0.58054918147360901); 150 nM in the test with PIK3CD (setting [2]).

With `COc1ncc(-c2cc(-c3ncc(CN4C[C@@H](C)O[C@@H](C)C4)o3)c3cn[nH]c3c2)cc1NS(C)(=O)=O` [GSK2292767], the potency estimated from few doses was 9.18 nM in the test with PIK3CA (compound concentrations: 100 nM and 1000 nM (sheet 'Samples'), CATDS: 0.29964038012822602); 335 nM in the test with PIK3CB (compound concentrations: 100 nM and 1000 nM (sheet 'Samples'), CATDS: 0.10653178363766699); 0.614 nM with PIK3CD (compound concentrations: 100 nM and 1000 nM (sheet 'Samples'), CATDS: 0.86289624081171401).

As to `Cc1ccccc1COc1cc(-n2cnc3cc(Cl)ccc32)sc1C(N)=O` [GW813349X], the potency estimated from few doses in the test on PLK1 is 1570 nM.

Turning to `CCCNC(=O)Nc1ccc(N(C)c2ccnc(NC3CC3)n2)cc1` [GW818933X], in the test on TESK1 (compound concentrations: 100 nM and 1000 nM (sheet 'Samples'), CATDS: 0.44455887865749399), the potency estimated from few doses is 1860 nM.

For `Cc1nnc(-c2ccc(C)c(-c3ccc(C(=O)O)cc3)c2)o1` [GW608005X], the potency estimated from few doses in the test with TESK1 (setting [2]) was 900 nM.

Consider `C[C@@H]1CC[C@H](C(=O)NC2CCCCC2)CN1c1cc(-c2ccc3c(N)n[nH]c3c2)nc(N)n1` [GSK2291363A], for which the results for the potency estimated from few doses in the test on ROCK1 (setting [2]) and in the test on ROCK2 (setting [2]) were 2010 nM and 1450 nM, respectively.

With `COC(=O)c1cccc(NC(=O)NC2CCN(c3ccnc(Nc4ccc(F)cc4)n3)C2)c1` (stereo not drawn) [GSK1379725A], the potency estimated from few doses in the test on TESK1 (setting [1]) is 1320 nM.

For the compound `CC1=C(C(=O)Nc2ccc3[nH]ncc3c2)C(c2ccc(Cl)c(Cl)c2)CC(=O)N1` (stereo not drawn) [GSK299115A], the potency estimated from few doses with ROCK1 (setting [2]) was 112 nM; in the test with ROCK2 (setting [2]), 140 nM.

In the case of `CCn1c(-c2nonc2N)nc2cnc(Oc3cccc(NC(=O)c4ccc(N(C)C)cc4)c3)cc21` [GSK248233A], the results for the potency estimated from few doses in the test with ROCK1 (setting [2]) and with ROCK2 (setting [2]) were 230 nM and 181 nM, respectively.

For `N#Cc1ccc(C(=O)c2cnn(-c3ccc(F)cc3)c2N)cc1` [RO1153198-000], in the test on TESK1 (compound concentrations: 100 nM and 1000 nM (sheet 'Samples'), CATDS: 0.53853377364092803), the potency estimated from few doses is 1530 nM.

As for `CN(C)CCCn1c(-c2nonc2N)nc2cnccc21` [SB-751399-B], the potency estimated from few doses is 1470 nM with ROCK1 (compound concentrations: 100 nM and 1000 nM (sheet 'Samples'), CATDS: 0.43789550307339298); 821 nM in the test with ROCK2 (compound concentrations: 100 nM and 1000 nM (sheet 'Samples'), CATDS: 0.58263169675533599).

As to `CC1=C(C(=O)Nc2cc3cn[nH]c3cc2F)C(c2ccc(C(F)(F)F)cc2)CC(=O)N1` (stereo not drawn) [GSK429286A], the potency estimated from few doses was 57.8 nM in the test with ROCK1 (compound concentrations: 100 nM and 1000 nM (sheet 'Samples'), CATDS: 0.46177660943925602); 53 nM in the test with ROCK2 (compound concentrations: 100 nM and 1000 nM (sheet 'Samples'), CATDS: 0.48334108773041601).

Turning to `NC(=O)c1sc(-n2cnc3ccccc32)cc1OCc1ccccc1Br` [GSK1023156A], the potency estimated from few doses with PLK1 is 814 nM.

As for `Nc1nonc1-c1nc2cnccc2n1C1CC1` [SB-736302], the potency estimated from few doses in the test with ROCK1 (compound concentrations: 100 nM and 1000 nM (sheet 'Samples'), CATDS: 0.19196895649818499) was 1820 nM; with ROCK2 (compound concentrations: 100 nM and 1000 nM (sheet 'Samples'), CATDS: 0.21159695131376299), 1380 nM.

For the compound `Cl.NC(=O)c1cccc(Nc2nccc(Nc3ccc(Oc4cccc(Cl)c4)c(Cl)c3)n2)c1` [GW659008A], the potency estimated from few doses in the test on TESK1 (setting [1]) is 1780 nM.

As to `CC1=C(C(=O)Nc2ccc3[nH]nc(C)c3c2)C(c2ccc(C(F)(F)F)cc2)CC(=O)N1` (stereo not drawn) [GSK466314A], the potency estimated from few doses in the test with ROCK1 (compound concentrations: 100 nM and 1000 nM (sheet 'Samples'), CATDS: 0.49623940575875802) is 94.4 nM; in the test on ROCK2 (compound concentrations: 100 nM and 1000 nM (sheet 'Samples'), CATDS: 0.50381802643412599) it was 91.6 nM.

On to `CC1=C(C(=O)Nc2ccc3[nH]ncc3c2)C(c2ccc(F)cc2)N=C(c2ccc(C(F)(F)F)nc2)N1` (stereo not drawn) [GSK317354A], for which the potency estimated from few doses is 630 nM in the test with ROCK1 (compound concentrations: 100 nM and 1000 nM (sheet 'Samples'), CATDS: 0.52745543701192599); 777 nM in the test on ROCK2 (compound concentrations: 100 nM and 1000 nM (sheet 'Samples'), CATDS: 0.475261399355146).
